According to PubChem BioAssay (NCI):
About 83,000 compounds went through this panel and 20% of them were active in at least one assay; those are over-represented in the sample as a whole.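 Results are percent growth after 48 hours of single-concentration exposure. 100 means growth as in untreated cells, lower positive values show inhibition; negative values down to -100 show cell death.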 Active and inactive are the calls of the source. Rule for the calls: active = growth percent below 10; inactive = the rest.

Experiments:
Assay in all cases: NCI-60 one-dose screen, 48 h (100 = growth as untreated, 0 = no growth, -100 = all killed)
Conditions in all cases: 10 µM unless noted
SR leukemia = system: SR leukemia
RPMI-8226 leukemia = system: RPMI-8226 leukemia
OVCAR-8 ovarian = system: OVCAR-8 ovarian
OVCAR-5 ovarian = system: OVCAR-5 ovarian
OVCAR-4 ovarian = system: OVCAR-4 ovarian
SK-OV-3 ovarian = system: SK-OV-3 ovarian
IGROV1 ovarian = system: IGROV1 ovarian
OVCAR-3 ovarian = system: OVCAR-3 ovarian
HS 578T breast = system: HS 578T breast
NCI/ADR-RES ovarian = system: NCI/ADR-RES ovarian

Measured: growth

C[C@@H]1[C@H]2C[C@@H](C[C@H]1NCc1nc3ccccc3n1C1CCCCCC1)C2(C)C
inactive: SR leukemia 15.4% | RPMI-8226 leukemia 27.6% | OVCAR-8 ovarian 75.1% | OVCAR-5 ovarian 85.9% | OVCAR-4 ovarian 72.4% | SK-OV-3 ovarian 90.4% | IGROV1 ovarian 75.8% | OVCAR-3 ovarian 64.5% | HS 578T breast 80.2% | NCI/ADR-RES ovarian 25.9%

O=C(Cc1c(-c2ccccc2[N+](=O)[O-])n(-c2ncnc3c2c(-c2ccccc2)c(-c2ccccc2)n3Cc2ccccc2)[nH]c1=O)c1ccc(Cl)c(Cl)c1
inactive: SR leukemia 14.2% | OVCAR-8 ovarian 25.5% | OVCAR-5 ovarian 55.1% | OVCAR-4 ovarian 19.2% | SK-OV-3 ovarian 39.3% | IGROV1 ovarian 25.2% | OVCAR-3 ovarian 14.2% | HS 578T breast 22% | NCI/ADR-RES ovarian 50.7%
active: RPMI-8226 leukemia -3.03%

O=C(CSc1nnc(-c2ccc(-c3nc4ccc(Cl)cc4[nH]3)cc2)o1)Nc1ccccc1
active: OVCAR-8 ovarian -44.3%
inactive: SR leukemia 10.9% | RPMI-8226 leukemia 45.6% | OVCAR-5 ovarian 49.9% | OVCAR-4 ovarian 37.9% | SK-OV-3 ovarian 66.3% | IGROV1 ovarian 70.8% | OVCAR-3 ovarian 43.4% | HS 578T breast 40.6% | NCI/ADR-RES ovarian 31.7%

Clc1ccc(CNc2nc(SCCN3CCOCC3)nc3c2cnn3CC(Cl)c2ccc(Br)cc2)cc1 (stereo not given)
active: SR leukemia -14.9% | RPMI-8226 leukemia 1.89%
inactive: OVCAR-8 ovarian 44.3% | OVCAR-5 ovarian 75.5% | OVCAR-4 ovarian 44.6% | SK-OV-3 ovarian 62.5% | IGROV1 ovarian 67.9% | OVCAR-3 ovarian 56.5% | HS 578T breast 49.4% | NCI/ADR-RES ovarian 34.5%

COc1cc(C2C(C(=O)OCc3ccccc3)=C(C)Nc3nc4ccccc4n32)cc(OC)c1OC (stereo not given)
active: OVCAR-4 ovarian 1.46% | NCI/ADR-RES ovarian 6.58%
inactive: SR leukemia 11.3% | RPMI-8226 leukemia 48.8% | OVCAR-8 ovarian 13.5% | OVCAR-5 ovarian 45.5% | SK-OV-3 ovarian 25.6% | IGROV1 ovarian 44.1% | OVCAR-3 ovarian 12.1% | HS 578T breast 14%

Clc1ccc(-c2nc3ccc(-c4nnc(SCc5ccccc5)o4)cc3[nH]2)cc1
inactive: SR leukemia 23.3% | RPMI-8226 leukemia 27.7% | OVCAR-5 ovarian 32.4% | SK-OV-3 ovarian 83.1% | IGROV1 ovarian 27.1% | HS 578T breast 48.7%
active: OVCAR-8 ovarian 8.94% | OVCAR-4 ovarian 3.57% | OVCAR-3 ovarian -1.55% | NCI/ADR-RES ovarian -9.86%

COC(=O)c1c(C(=O)OC)c2c3ccccc3c3ccccc3n2c1C(=O)C(C)(C)C
active: SR leukemia -17.3%
inactive: RPMI-8226 leukemia 47.2% | OVCAR-8 ovarian 90.5% | OVCAR-5 ovarian 97.9% | OVCAR-4 ovarian 57.6% | SK-OV-3 ovarian 122% | IGROV1 ovarian 96.3% | OVCAR-3 ovarian 112% | HS 578T breast 69.4% | NCI/ADR-RES ovarian 83.3%

O=C(N/N=C/c1ccc(Br)o1)c1[nH]c2ccc(Br)cc2c1-c1ccccc1
active: SR leukemia 5.02% | OVCAR-8 ovarian -35.9% | OVCAR-5 ovarian -21.8% | OVCAR-4 ovarian -17.2% | IGROV1 ovarian 5.42% | OVCAR-3 ovarian -28.6% | HS 578T breast -4.62% | NCI/ADR-RES ovarian -41.6%
inactive: RPMI-8226 leukemia 10.6% | SK-OV-3 ovarian 22%

CN1C(=O)C2(C(C#N)=C(c3ccc(Cl)cc3)Nc3c2c(-c2ccccc2)nn3-c2ccccc2)c2ccccc21 (stereo not given)
inactive: SR leukemia 29.6% | RPMI-8226 leukemia 60.3% | OVCAR-8 ovarian 98.5% | OVCAR-5 ovarian 96% | OVCAR-4 ovarian 96.1% | SK-OV-3 ovarian 99.2% | IGROV1 ovarian 98% | OVCAR-3 ovarian 112% | HS 578T breast 65.3% | NCI/ADR-RES ovarian 78.8%

COc1c(F)ccc(C(=O)Nc2ccc3nc(NC(=O)C4CCCN(S(=O)(=O)c5ccc(C(C)(C)C)cc5)C4)sc3c2)c1F (stereo not given)
inactive: SR leukemia 17.3% | RPMI-8226 leukemia 44.3% | OVCAR-8 ovarian 84.9% | OVCAR-5 ovarian 81.3% | OVCAR-4 ovarian 54% | SK-OV-3 ovarian 80.8% | IGROV1 ovarian 55.5% | OVCAR-3 ovarian 83.9% | HS 578T breast 58.2% | NCI/ADR-RES ovarian 67.6%

O=C1/C(=C/C=C/c2ccco2)SC(=S)N1CC(=S)C1C=CS(=O)(=O)C1 (stereo not given)
inactive: SR leukemia 39% | RPMI-8226 leukemia 63.9% | OVCAR-8 ovarian 97.1% | OVCAR-5 ovarian 100% | OVCAR-4 ovarian 96.1% | SK-OV-3 ovarian 105% | IGROV1 ovarian 92.7% | OVCAR-3 ovarian 65.9% | HS 578T breast 109% | NCI/ADR-RES ovarian 95.8%

CC[C@@]12CC(C(=O)OC)=C3Nc4cc5c(cc4[C@@]34CCN(C[C@H]3O[C@H]31)[C@@H]24)[C@@H]1[C@H](O5)[C@@H](O)[C@@]2(CC)CC(C(=O)OC)=C3Nc4cc(O)ccc4[C@@]34CCN1[C@@H]24
active: SR leukemia -29.6% | RPMI-8226 leukemia -9.59% | OVCAR-8 ovarian 2.33% | OVCAR-5 ovarian -74.7% | OVCAR-4 ovarian -39% | SK-OV-3 ovarian -32.4% | IGROV1 ovarian -65.8% | OVCAR-3 ovarian -15.7% | HS 578T breast 6.27% | NCI/ADR-RES ovarian 6.74%

Cn1cc(-c2cc(N)n3nc(-c4c[nH]c5ccc(Cl)cc45)cc3n2)c2cccnc21
active: SR leukemia -26.2% | RPMI-8226 leukemia -17.8% | OVCAR-8 ovarian -76.2% | OVCAR-5 ovarian -82.5% | OVCAR-4 ovarian -42% | SK-OV-3 ovarian -73.5% | IGROV1 ovarian -77.7% | OVCAR-3 ovarian -71.3% | HS 578T breast -26.2% | NCI/ADR-RES ovarian -73.8%

COC(=O)c1cc(C(=O)CBr)n2c1ccc1c3ccccc3ccc12
inactive: RPMI-8226 leukemia 38.7% | OVCAR-8 ovarian 31.3% | OVCAR-5 ovarian 72.8% | OVCAR-4 ovarian 101% | SK-OV-3 ovarian 62% | IGROV1 ovarian 33.5% | OVCAR-3 ovarian 103% | HS 578T breast 61% | NCI/ADR-RES ovarian 57.4%
active: SR leukemia 2.25%

CCN(C(=O)CN1C(=O)/C(=C/c2ccco2)SC1=S)C1CCS(=O)(=O)C1 (stereo not given)
inactive: SR leukemia 87.5% | RPMI-8226 leukemia 101% | OVCAR-8 ovarian 101% | OVCAR-5 ovarian 111% | OVCAR-4 ovarian 94.2% | SK-OV-3 ovarian 101% | IGROV1 ovarian 111% | OVCAR-3 ovarian 103% | HS 578T breast 118% | NCI/ADR-RES ovarian 93.6%

O=C1Nc2cc(-c3ccc(NS(=O)(=O)c4ccc(F)c(Cl)c4)cc3)ccc2/C1=C/c1ccc[nH]1
active: SR leukemia 6.77%
inactive: RPMI-8226 leukemia 21.4% | OVCAR-8 ovarian 34.9% | OVCAR-5 ovarian 19.7% | OVCAR-4 ovarian 26.4% | SK-OV-3 ovarian 39.6% | IGROV1 ovarian 45.9% | OVCAR-3 ovarian 56.9% | HS 578T breast 45.6% | NCI/ADR-RES ovarian 29.7%

O=C(c1ccc(Cl)cc1)C1[C@H](c2ccccc2Cl)[C@@H](c2ccccc2)NC12C(=O)Nc1ccc(Br)cc12 (stereo not given in full)
active: SR leukemia -54.4% | RPMI-8226 leukemia 2.44% | OVCAR-8 ovarian -76.9% | OVCAR-5 ovarian -91.5% | OVCAR-4 ovarian -33.3% | SK-OV-3 ovarian -7.68% | IGROV1 ovarian -59.8% | OVCAR-3 ovarian -48.3% | HS 578T breast -36% | NCI/ADR-RES ovarian -87%

O=C(c1ccc(Cl)cc1)C1[C@H](c2ccccc2Cl)[C@@H](c2ccccc2)NC12C(=O)Nc1ccccc12 (stereo not given in full)
inactive: SK-OV-3 ovarian 23.1%
active: SR leukemia -41% | RPMI-8226 leukemia -0.108% | OVCAR-8 ovarian -31% | OVCAR-5 ovarian -5.18% | OVCAR-4 ovarian 2.24% | IGROV1 ovarian -2.25% | OVCAR-3 ovarian -15.5% | HS 578T breast -38.3% | NCI/ADR-RES ovarian -62.5%

COc1ccc(NC(=O)Nc2nc3ccc([N+](=O)[O-])cc3s2)cc1
inactive: OVCAR-8 ovarian 17.1% | OVCAR-5 ovarian 60.4% | OVCAR-4 ovarian 15.2% | SK-OV-3 ovarian 58.6% | IGROV1 ovarian 26.4% | OVCAR-3 ovarian 18%
active: SR leukemia 5.15% | RPMI-8226 leukemia -2.91% | HS 578T breast 5.84% | NCI/ADR-RES ovarian -1.49%

Oc1ccc(Cl)c(Nc2ncnc3c2cnn3CC(Cl)c2ccc(Br)cc2)c1 (stereo not given)
active: IGROV1 ovarian -2.62% | HS 578T breast -17.7%
inactive: SR leukemia 55.3% | RPMI-8226 leukemia 52.3% | OVCAR-8 ovarian 54.9% | OVCAR-5 ovarian 49.6% | OVCAR-4 ovarian 57.8% | SK-OV-3 ovarian 49.2% | OVCAR-3 ovarian 32.3% | NCI/ADR-RES ovarian 48%

Nc1nn2c(-c3cc4cc(Br)ccc4oc3=O)ccnc2c1N=Nc1ccc(Br)cc1
active: IGROV1 ovarian -16.1% | OVCAR-3 ovarian 5.27%
inactive: SR leukemia 29.7% | RPMI-8226 leukemia 86.3% | OVCAR-8 ovarian 14.5% | OVCAR-5 ovarian 11.8% | OVCAR-4 ovarian 12.8% | SK-OV-3 ovarian 22.4% | HS 578T breast 28.3% | NCI/ADR-RES ovarian 14.1%

NS(=O)(=O)c1ccc(N2N=C(c3ccc(NC(=O)Nc4ccccc4)cc3)CC2c2ccc(Br)cc2)cc1 (stereo not given)
inactive: SR leukemia 13%
active: RPMI-8226 leukemia 4.09% | OVCAR-8 ovarian -32.7% | OVCAR-5 ovarian -98.2% | OVCAR-4 ovarian -85.2% | SK-OV-3 ovarian -61.7% | IGROV1 ovarian -86.7% | OVCAR-3 ovarian -29.7% | HS 578T breast -24.5% | NCI/ADR-RES ovarian -83.4%

O=C(Nc1nc2ccccc2s1)Nc1ccccc1Cl
inactive: SR leukemia 111% | RPMI-8226 leukemia 91.9% | OVCAR-8 ovarian 48.5% | OVCAR-5 ovarian 89.6% | OVCAR-4 ovarian 34.2% | SK-OV-3 ovarian 49.2% | IGROV1 ovarian 79.4% | OVCAR-3 ovarian 111% | HS 578T breast 22.7% | NCI/ADR-RES ovarian 76%

CCCCCCCCc1cccc(CC(=O)Nc2ccc(C)cc2C(=O)O)c1
inactive: SR leukemia 31.1% [25 µM] | RPMI-8226 leukemia 25.4% [25 µM] | OVCAR-8 ovarian 45.6% [25 µM] | OVCAR-5 ovarian 75.6% [25 µM] | OVCAR-4 ovarian 86.1% [25 µM] | SK-OV-3 ovarian 89.2% [25 µM] | IGROV1 ovarian 42.5% [25 µM] | OVCAR-3 ovarian 69.4% [25 µM] | HS 578T breast 89.8% [25 µM] | NCI/ADR-RES ovarian 49.6% [25 µM]

COc1sc(/C=N/NC(=O)c2[nH]c3ccc(Br)cc3c2-c2ccccc2)cc1Br
active: SR leukemia 4.82% | RPMI-8226 leukemia 9.25% | OVCAR-5 ovarian 0.79% | OVCAR-3 ovarian -0.827% | NCI/ADR-RES ovarian -64.9%
inactive: OVCAR-8 ovarian 12% | OVCAR-4 ovarian 41.9% | SK-OV-3 ovarian 40.2% | IGROV1 ovarian 11.8% | HS 578T breast 20.7%

CC1=NN(C2=NC(=O)C(CC(=O)Nc3ccccc3C(F)(F)F)S2)C(c2ccc(N(C)C)cc2)C1 (stereo not given)
inactive: SR leukemia 16.5% | RPMI-8226 leukemia 25.3% | OVCAR-8 ovarian 52.6% | OVCAR-5 ovarian 86% | OVCAR-4 ovarian 47.5% | SK-OV-3 ovarian 80.6% | IGROV1 ovarian 59.2% | OVCAR-3 ovarian 44.9% | HS 578T breast 43.8% | NCI/ADR-RES ovarian 62.7%
